This is an account of results in PubChem BioAssay (EPA / NIEHS).

Each structure is given as a SMILES string. The source made the active and inactive calls. How the source made its calls: active means hit-call score of the fitted dose curve at least 0.9, where 1 is the maximum; inactive means score below 0.9.

Assay [1] is described as follows: APR_HepG2_CellCycleArrest_24hr: Apredica 24-hour HepG2 Assay for Cell Cycle Arrest (AID 2282905).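 Further: cell cycle arrest scored as ratio of 2N to 4N nuclear DNA content.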 The note with it: imaging, actives raise or lower the signal. In outline: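 Compounds at 0.39–200 uM (0.5% DMSO) for 24 h, then fixed and Hoechst 33342 stained. Cell-cycle analysis of nuclear DNA content by high-content imaging, fitted bidirectionally versus DMSO.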

A short description of assay [2]: APR_HepG2_StressKinase_1hr: Apredica 1-hour HepG2 Assay for Stress Kinase (AID 2282906). The conditions noted are these: HepG2 stress kinase (phospho-c-Jun) imaging, actives raise or lower the signal. In outline:
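HepG2 cells dosed 0.39-200 uM (0.5% DMSO) for 1 h, then formaldehyde-fixed. Stress kinase read by phospho-c-Jun immunofluorescence using high-content imaging; bidirectional fit vs DMSO.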

The nature of assay [3]: APR_HepG2_MicrotubuleCSK_24hr: Apredica 24-hour HepG2 Assay for Microtubule CSK Stabilty (AID 2282909). The conditions noted are these: HepG2 microtubule cytoskeleton imaging, actives raise or lower the signal. The essentials:
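HepG2 cells were treated 24 hr with compound at 0.39–200 uM in duplicate (0.5% DMSO final), then fixed and permeabilized. Alpha-tubulin immunofluorescence was imaged by high-content microscopy, with bidirectional fitting against DMSO and taxol as positive control.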

Assay [4] can be described thus: APR_HepG2_MitoticArrest_24hr: Apredica 24-hour HepG2 Assay for Mitotic Arrest (AID 2282910). The conditions noted are these: high-content imaging, actives raise or lower the signal. In outline:
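Compounds are dosed onto HepG2 cells across ten concentrations up to 200 uM for 24 hr. Cells are then fixed in 3.7% formaldehyde, permeabilised, and labelled for phospho-histone H3 and nuclei; images are scored by cell cycle analysis and fitted bidirectionally relative to DMSO.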

Assay [5] is described as follows: APR_HepG2_MitoMembPot_24hr: Apredica 24-hour HepG2 Assay for Mitochondrial Membrane Potential (AID 2282911). The note with it: imaging, actives raise or lower the signal. The essentials: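 HepG2 cells exposed 24 h to 0.39–200 uM compounds in duplicate, 0.5% v/v DMSO final. MitoTracker Red CMXRos 250 nM loaded 30 min before formaldehyde fixation; high-content imaging at 20x, bidirectional fit versus DMSO.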

Assay [6] can be described thus: APR_HepG2_MitoMass_24hr: Apredica 24-hour HepG2 Assay for Mitochondrial Mass (AID 2282912). The note with it: high-content imaging, actives raise or lower the signal. In outline:
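HepG2 cells exposed 24 hr to 0.39–200 uM compound, 0.5% v/v DMSO, in duplicate. Stained before fixation with 250 nM MitoTracker Red CMXRos for 30 min, then imaged at 20x with Hoechst nuclei. Fitted in both directions against DMSO.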

The nature of assay [7]: APR_HepG2_p53Act_24hr: Apredica 24-hour HepG2 Assay for p53 Activation (AID 2282913).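 Further: p53 protein immunofluorescence averaged per cell in HepG2 with Hoechst nuclei.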 The conditions noted are these: high-content imaging, actives raise or lower the signal. The essentials: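 HepG2 cells exposed 24 h to compounds at 0.39–200 uM in duplicate, 0.5% v/v DMSO final; fixed, permeabilized, stained with anti-p53 antibody and Hoechst 33342; fluorescence imaging; bidirectional curve fit versus DMSO.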

A short description of assay [8]: APR_HepG2_CellCycleArrest_72hr: Apredica 72-hour HepG2 Assay for Cell Cycle Arrest (AID 2282914). The note with it: high-content imaging, actives raise or lower the signal. In outline: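 HepG2 cells exposed 72 h in duplicate to 0.39–200 uM compound, 0.5% DMSO final. Formaldehyde-fixed, Hoechst 33342-stained nuclei imaged at 20x, six fields per well; DNA content per valid cell quantified by cell-cycle image analysis, bidirectional fit versus DMSO.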

The nature of assay [9]: APR_HepG2_CellLoss_72hr: Apredica 72-hour HepG2 Assay for Cell Loss (AID 2282915). The note with it: high-content imaging. The essentials: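 Cell number comes from Hoechst 33342-labelled nuclei, imaged at 20x after 3.7% formaldehyde fixation. Dosing was 0.39–200 uM, ten concentrations in duplicate, 0.5% DMSO final, for 72 h. Bidirectional fit relative to DMSO baseline.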

Assay [10] can be described thus: APR_HepG2_P-H2AX_72hr: Apredica 72-hour HepG2 Assay for H2AX Phosphorylation (AID 2282916).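 Further: phospho-histone H2A.x immunostain intensity per cell marking DNA damage.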 The note with it: imaging, actives raise or lower the signal. In outline: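 HepG2 cells treated 72 h at 0.39–200 uM, 0.5% DMSO final, duplicates. Formaldehyde-fixed, Triton-permeabilised, immunostained for phospho-H2A.x with Hoechst; fluorescence imaged at 20x, bidirectional fit versus DMSO.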

Assay [11] can be described thus: APR_HepG2_MitoMembPot_72hr: Apredica 72-hour HepG2 Assay for Mitochondrial Membrane Potential (AID 2282917). The note with it: imaging, actives raise or lower the signal. The essentials:
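Membrane potential read by MitoTracker Red CMXRos (250 nM, 30 min, pre-fixation) fluorescence imaging of HepG2 after 72 hr exposure. Ten concentrations, 0.39–200 uM, duplicate wells, 0.5% DMSO; fitted in both directions against DMSO baseline.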

Assay [12] can be described thus: APR_HepG2_MitoticArrest_72hr: Apredica 72-hour HepG2 Assay for Mitotic Arrest (AID 2282918). The conditions noted are these: high-content imaging, actives raise or lower the signal. In outline:
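HepG2 cells treated 72 h at 0.39–200 uM, 0.5% DMSO final; formaldehyde-fixed, stained with Hoechst 33342 and phospho-histone H3 antibody, imaged by high-content fluorescence; bidirectional fit versus DMSO.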

The nature of assay [13]: APR_HepG2_MicrotubuleCSK_72hr: Apredica 72-hour HepG2 Assay for Microtubule CSK Stabilty (AID 2282919). The conditions noted are these: HepG2 microtubule cytoskeleton, high-content imaging, actives raise or lower the signal. In outline: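 Read-out is tubulin fluorescence intensity from high-content imaging of HepG2 cells, with nuclei identified by Hoechst 33342. Treatment lasts 72 h at 0.39–200 uM, and curves are fitted bidirectionally against the DMSO negative control.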

Assay [14] is described as follows: APR_HepG2_P-H2AX_24hr: Apredica 24-hour HepG2 Assay for H2AX Phosphorylation (AID 2282920). The conditions noted are these: high-content imaging, actives raise or lower the signal. In outline:
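HepG2 cells dosed 24 h at 0.39–200 uM (10 points, duplicate, 0.5% DMSO final). Formaldehyde-fixed and permeabilized, then immunostained for phospho-H2A.x with Hoechst. Fluorescence quantified by high-content imaging, fitted bidirectionally versus DMSO.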

A short description of assay [15]: APR_HepG2_StressKinase_72hr: Apredica 72-hour HepG2 Assay for Stress Kinase (AID 2282921). The conditions noted are these: HepG2 stress kinase (phospho-c-Jun) imaging, actives raise or lower the signal. The essentials:
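HepG2 cells treated 72 hr with 0.39–200 uM compound, 0.5% v/v DMSO, duplicate wells. After formaldehyde fixation and Triton permeabilization, stained with anti-phospho-c-Jun (1:500) and Cy3 secondary, imaged at 20x. Fitted in both directions against DMSO.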

A short description of assay [16]: APR_HepG2_StressKinase_24hr: Apredica 24-hour HepG2 Assay for Stress Kinase (AID 2282922). The conditions noted are these: HepG2 stress kinase (phospho-c-Jun) imaging, actives raise or lower the signal. In outline:
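HepG2, 24 hr dosing, 0.39–200 uM in duplicate, 0.5% DMSO; formaldehyde fix (3.7%), 0.5% Triton X-100; anti-phospho-c-Jun + Cy3 secondary, Hoechst counterstain; ArrayScan imaging; bidirectional curve fit vs DMSO baseline.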

Assay [17] can be described thus: APR_HepG2_p53Act_72hr: Apredica 72-hour HepG2 Assay for p53 Activation (AID 2282923).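 Further: average cellular p53 protein immunofluorescence intensity in HepG2 cells.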 The conditions noted are these: high-content imaging, actives raise or lower the signal. The essentials: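 HepG2 cells exposed 72 h to 0.39–200 uM in 0.5% DMSO, duplicates. Fixed, permeabilized cells immunostained for p53 (Cy5) with Hoechst; imaged at 20x, fluorescence analyzed bidirectionally against DMSO.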

A short description of assay [18]: APR_HepG2_MitoMass_72hr: Apredica 72-hour HepG2 Assay for Mitochondrial Mass (AID 2282924).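 Further: MitoTracker Red CMXRos stain intensity per cell imaged as mitochondrial mass.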 The conditions noted are these: high-content imaging, actives raise or lower the signal. The essentials: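 HepG2, 72 hr cmpd, 10 conc 0.39–200 uM in dup, DMSO 0.5% v/v. MitoTracker Red CMXRos 250 nM 30 min pre-fix; formaldehyde 3.7% fix 30 min RT. HCS imaging, gain/loss fit vs DMSO.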

Broadly, the AC50 is the concentration at which the activity in the assay is half-maximal. Regarding `Fc1ccc(Oc2ccnc3cc(Cl)cc(Cl)c23)cc1`, the outcome in assay [1], in assay [2], in assay [3], in assay [5], in assay [6] and in [7] was inactive. In addition, the compound was classed as inactive in assay [8], in [10], in assay [11], in assay [12], in assay [13] and in assay [15]. Also, the call in assay [16], in assay [17] and in assay [18] was inactive. For the same compound, the AC50 was 109 µM (active) in [4], 76.2 µM (active) in [9] and 100 µM (active) in [14].

For `CC1COC(Cn2cncn2)(c2ccc(Oc3ccc(Cl)cc3)cc2Cl)O1` (stereo unspecified), the outcome in assay [1], in [2], in [3], in assay [6], in assay [7] and in [10] was inactive. Besides, the compound was called inactive in assay [12], in assay [14], in [15], in [16] and in assay [17]. Also, the AC50 in [4] was 94.4 µM (active); in assay [5], 105 µM (active); in assay [9] it was 10.6 µM (active); in assay [11], 52.6 µM (active); in assay [13], 32.6 µM (active); in assay [18], 60.6 µM (active).

For the compound `CCOP(=S)(OCC)SCn1c(=O)oc2cc(Cl)ccc21`, the compound was called inactive in assay [1], in assay [2], in [3], in [4], in assay [5] and in assay [6]. Further, the result in assay [7], in assay [10], in assay [11], in assay [12], in assay [14] and in assay [15] was inactive. Moreover, the compound was called inactive in assay [16], in [17] and in assay [18]. The AC50 in [9] is 61.4 µM (active); in assay [13], 99.8 µM (active).

Consider `COC(=O)N(OC)c1ccccc1COc1ccn(-c2ccc(Cl)cc2)n1`, for which the call in [1], in [2], in assay [4], in assay [6], in assay [7] and in assay [14] was inactive. The compound was classed as inactive in assay [15], in assay [16], in assay [17] and in [18]. Besides, the AC50 was 6.07 µM (active) in assay [3]; 0.332 µM (active) in assay [5]; 1.44 µM (active) in assay [9]; 25.5 µM (active) in assay [10]; 3.69 µM (active) in assay [11]; 39.9 µM (active) in [12]. For the same compound, the AC50 in assay [13] is 3.29 µM (active).

Regarding `COc1nc(C)nc(NC(=O)NS(=O)(=O)c2ccccc2CCC(F)(F)F)n1`, the outcome in assay [1], in assay [2], in assay [3], in [4], in [5] and in [6] was inactive. Moreover, the outcome in assay [7], in assay [9], in [10], in assay [11], in assay [12] and in assay [13] was inactive. Also, the outcome in assay [14], in [15], in assay [16], in assay [17] and in assay [18] was inactive.

On to `CCCCC(CC)COC(=O)c1ccccc1C(=O)OCC(CC)CCCC` (stereo unspecified), for which the call in assay [1], in [2], in [3], in [4], in [5] and in [6] was inactive. Besides, the call in [7], in assay [9], in assay [10], in [11], in assay [12] and in [13] was inactive. The compound was called inactive in [14], in assay [15], in [16], in assay [17] and in assay [18].

`CCCC1COC(Cn2cncn2)(c2ccc(Cl)cc2Cl)O1` (stereo unspecified): the compound was classed as inactive in [1], in assay [2], in assay [3], in assay [4], in assay [6] and in [7]. The result in [10], in [11], in assay [12], in assay [14], in [15] and in [16] was inactive. Besides, the compound was classed as inactive in assay [17] and in [18]. In addition, the AC50 in assay [5] is 12.8 µM (active); in assay [8], 100 µM (active); in assay [9], 76 µM (active); in assay [13] it was 77.7 µM (active).
